Data as given in the supplement of paper PMC10849652.
About 7,900 targets were measured; listed, in parts, are those with a hit and a random draw of the rest. About 0.6% of all pairs of compound and target were hits. A number with no mark means an inactive call.

Key:
Test in all cases: log2 fold change, soluble protein after heating vs DMSO (PISA); higher = thermal stabilisation; K562 cells, 10 uM, 30 min; active = over 0.2 and 3.5 SD of the protein, either way, in both replicates (recomputed)
IRAK-1-4 Inhibitor I = compound: C1COCCN1CCN2C3=CC=CC=C3N=C2NC(=O)C4=CC(=CC=C4)[N+](=O)[O-] [IRAK-1-4 Inhibitor I]
In short: (§1)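 K562 cells at 2×10^6 cells/mL were treated for 30 min with 10 μM compound, and aliquots were heated for 3 min over 48°C-58°C before pooling. Extraction used PBS with 0.5% NP-40 at 4°C, and soluble protein was the supernatant after 21,000xg for 90 min, measured by TMTpro 16plex LC-MS/MS with channel sums equalised. Thermal stability values, relative to control samples and from duplicates, are log2 fold changes.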

ibrutinib = compound: C=CC(=O)N1CCC[C@@H](n2nc(-c3ccc(Oc4ccccc4)cc3)c3c(N)ncnc32)C1 [ibrutinib]
In short: as §1

[1] = compound: CC(=O)c1cnc2ccc(-c3cc(Cl)c(O)c(Cl)c3)nc2c1N[C@H]1CC[C@H](CN(C)C)CC1
In short: as §1

[2] = compound: CC(C)C1=C2N=C(C=C(N2N=C1)NCC3=CC=CC=C3)NCCCCCCN
In short: as §1

pinometostat = compound: CC(C)N(C[C@H]1O[C@@H](n2cnc3c(N)ncnc32)[C@H](O)[C@@H]1O)[C@H]1C[C@@H](CCc2nc3cc(C(C)(C)C)ccc3[nH]2)C1 [pinometostat]
In short: as §1

[3] = compound: CC1=C(C(CC(=O)N1)C2=CC=C(C=C2)C(F)(F)F)C(=O)NC3=C(C=C4C(=C3)C=NN4)F
In short: as §1

[4] = compound: CC1=C(C2=C(C=C1)C(=O)C3=CC=CC=C3N2CCCN)C
In short: as §1

ralimetinib = compound: CC(C)(C)Cn1c(N)nc2ccc(-c3[nH]c(C(C)(C)C)nc3-c3ccc(F)cc3)nc21 [ralimetinib]
In short: as §1

[5] = compound: CC(C)(O)CC(=O)NCCn1ccc2ncnc(Nc3ccc(Oc4cccc(C(F)(F)F)c4)c(Cl)c3)c21
In short: as §1

[6] = compound: CC(C)C[C@@H](C=O)NC(=O)[C@H](CC(C)C)NC(=O)[C@H](CC(C)C)NC(=O)OCc1ccccc1
In short: as §1

UniProt Q86UD1, sequence (Q86UD1 whole entry, looked up): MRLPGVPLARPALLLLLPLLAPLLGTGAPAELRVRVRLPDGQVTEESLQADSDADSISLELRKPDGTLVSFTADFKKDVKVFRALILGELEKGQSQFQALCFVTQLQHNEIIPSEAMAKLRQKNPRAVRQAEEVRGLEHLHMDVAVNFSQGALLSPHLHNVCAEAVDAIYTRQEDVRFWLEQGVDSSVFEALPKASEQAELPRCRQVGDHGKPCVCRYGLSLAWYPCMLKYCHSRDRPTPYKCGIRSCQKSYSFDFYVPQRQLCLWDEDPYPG
NA, A0A494C071, sequence (A0A494C071 whole entry, looked up): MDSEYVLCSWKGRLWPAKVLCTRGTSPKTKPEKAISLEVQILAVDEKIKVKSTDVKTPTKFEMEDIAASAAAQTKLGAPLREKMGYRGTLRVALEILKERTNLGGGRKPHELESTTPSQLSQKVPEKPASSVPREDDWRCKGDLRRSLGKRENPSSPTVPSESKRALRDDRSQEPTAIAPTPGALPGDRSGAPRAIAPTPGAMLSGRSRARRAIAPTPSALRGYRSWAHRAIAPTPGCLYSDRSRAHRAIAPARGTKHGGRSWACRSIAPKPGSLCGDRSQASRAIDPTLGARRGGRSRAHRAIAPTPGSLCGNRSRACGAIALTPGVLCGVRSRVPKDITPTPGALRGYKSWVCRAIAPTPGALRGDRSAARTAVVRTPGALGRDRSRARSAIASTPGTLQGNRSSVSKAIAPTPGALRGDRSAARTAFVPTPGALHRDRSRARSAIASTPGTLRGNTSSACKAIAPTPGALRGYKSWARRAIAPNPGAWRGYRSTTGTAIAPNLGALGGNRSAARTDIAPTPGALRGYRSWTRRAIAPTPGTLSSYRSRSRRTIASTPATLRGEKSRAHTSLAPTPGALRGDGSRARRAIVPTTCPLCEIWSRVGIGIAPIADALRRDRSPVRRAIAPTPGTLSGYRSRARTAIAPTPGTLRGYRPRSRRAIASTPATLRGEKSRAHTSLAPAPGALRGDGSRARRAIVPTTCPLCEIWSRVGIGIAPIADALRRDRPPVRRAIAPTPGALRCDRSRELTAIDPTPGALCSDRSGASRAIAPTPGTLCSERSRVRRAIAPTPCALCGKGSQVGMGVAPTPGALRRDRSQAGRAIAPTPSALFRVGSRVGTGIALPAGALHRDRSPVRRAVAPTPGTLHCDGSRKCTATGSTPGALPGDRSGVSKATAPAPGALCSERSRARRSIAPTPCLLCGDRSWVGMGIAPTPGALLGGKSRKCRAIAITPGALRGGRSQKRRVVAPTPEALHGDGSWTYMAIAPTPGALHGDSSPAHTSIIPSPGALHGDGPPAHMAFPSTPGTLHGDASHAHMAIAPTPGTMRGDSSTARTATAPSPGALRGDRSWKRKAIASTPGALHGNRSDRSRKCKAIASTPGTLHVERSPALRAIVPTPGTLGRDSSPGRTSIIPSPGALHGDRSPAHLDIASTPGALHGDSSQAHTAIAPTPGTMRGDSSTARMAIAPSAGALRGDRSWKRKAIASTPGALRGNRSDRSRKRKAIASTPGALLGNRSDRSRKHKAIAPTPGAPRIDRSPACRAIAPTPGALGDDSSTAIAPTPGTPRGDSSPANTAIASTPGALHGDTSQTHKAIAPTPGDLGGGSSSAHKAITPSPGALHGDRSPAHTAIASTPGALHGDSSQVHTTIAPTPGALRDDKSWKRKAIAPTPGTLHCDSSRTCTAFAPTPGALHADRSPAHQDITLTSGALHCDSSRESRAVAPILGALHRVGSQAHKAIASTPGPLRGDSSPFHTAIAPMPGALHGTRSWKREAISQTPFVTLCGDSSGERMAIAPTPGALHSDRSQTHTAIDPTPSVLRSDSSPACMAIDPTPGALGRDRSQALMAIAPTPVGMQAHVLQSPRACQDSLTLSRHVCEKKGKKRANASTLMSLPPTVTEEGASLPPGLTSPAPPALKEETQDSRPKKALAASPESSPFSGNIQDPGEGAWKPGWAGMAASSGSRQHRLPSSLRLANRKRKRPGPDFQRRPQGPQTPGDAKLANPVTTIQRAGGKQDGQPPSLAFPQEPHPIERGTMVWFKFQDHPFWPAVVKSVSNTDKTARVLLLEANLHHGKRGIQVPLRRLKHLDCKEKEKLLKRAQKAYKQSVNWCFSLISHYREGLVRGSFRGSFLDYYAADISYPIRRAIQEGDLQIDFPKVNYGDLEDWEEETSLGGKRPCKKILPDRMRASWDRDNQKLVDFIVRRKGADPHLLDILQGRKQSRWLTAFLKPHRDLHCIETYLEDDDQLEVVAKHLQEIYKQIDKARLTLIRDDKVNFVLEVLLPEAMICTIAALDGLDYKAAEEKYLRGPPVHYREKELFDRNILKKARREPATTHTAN
UniProt Q9H6N6, sequence (Q9H6N6 whole entry, looked up): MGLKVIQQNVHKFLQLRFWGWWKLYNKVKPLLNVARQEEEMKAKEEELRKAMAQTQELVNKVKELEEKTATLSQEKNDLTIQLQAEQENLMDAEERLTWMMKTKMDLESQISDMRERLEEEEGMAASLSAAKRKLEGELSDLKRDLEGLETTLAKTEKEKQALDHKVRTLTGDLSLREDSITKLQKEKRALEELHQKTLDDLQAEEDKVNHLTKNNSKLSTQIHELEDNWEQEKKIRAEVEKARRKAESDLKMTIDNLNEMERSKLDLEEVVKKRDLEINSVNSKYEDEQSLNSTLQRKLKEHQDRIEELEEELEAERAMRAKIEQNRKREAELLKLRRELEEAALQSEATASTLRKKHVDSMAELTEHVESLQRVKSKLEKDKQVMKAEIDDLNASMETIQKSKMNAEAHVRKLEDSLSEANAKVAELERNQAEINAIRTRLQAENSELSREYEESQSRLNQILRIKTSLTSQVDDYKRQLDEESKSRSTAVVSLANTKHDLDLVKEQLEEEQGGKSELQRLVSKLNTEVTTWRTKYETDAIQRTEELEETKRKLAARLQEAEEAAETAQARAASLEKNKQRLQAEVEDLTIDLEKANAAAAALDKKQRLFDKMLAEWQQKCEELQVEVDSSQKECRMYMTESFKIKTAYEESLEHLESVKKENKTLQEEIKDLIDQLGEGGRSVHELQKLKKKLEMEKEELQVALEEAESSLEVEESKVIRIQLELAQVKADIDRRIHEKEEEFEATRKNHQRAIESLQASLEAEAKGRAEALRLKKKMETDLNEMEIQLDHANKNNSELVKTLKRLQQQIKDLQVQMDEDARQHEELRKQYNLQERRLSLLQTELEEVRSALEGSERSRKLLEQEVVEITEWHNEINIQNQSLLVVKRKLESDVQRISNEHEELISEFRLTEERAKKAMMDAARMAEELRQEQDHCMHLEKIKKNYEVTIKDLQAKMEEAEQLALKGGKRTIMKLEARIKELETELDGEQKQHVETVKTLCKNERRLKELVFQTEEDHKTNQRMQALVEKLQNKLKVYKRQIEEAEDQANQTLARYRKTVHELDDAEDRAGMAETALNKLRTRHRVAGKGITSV
UniProt Q99549, sequence (Q99549 whole entry, looked up): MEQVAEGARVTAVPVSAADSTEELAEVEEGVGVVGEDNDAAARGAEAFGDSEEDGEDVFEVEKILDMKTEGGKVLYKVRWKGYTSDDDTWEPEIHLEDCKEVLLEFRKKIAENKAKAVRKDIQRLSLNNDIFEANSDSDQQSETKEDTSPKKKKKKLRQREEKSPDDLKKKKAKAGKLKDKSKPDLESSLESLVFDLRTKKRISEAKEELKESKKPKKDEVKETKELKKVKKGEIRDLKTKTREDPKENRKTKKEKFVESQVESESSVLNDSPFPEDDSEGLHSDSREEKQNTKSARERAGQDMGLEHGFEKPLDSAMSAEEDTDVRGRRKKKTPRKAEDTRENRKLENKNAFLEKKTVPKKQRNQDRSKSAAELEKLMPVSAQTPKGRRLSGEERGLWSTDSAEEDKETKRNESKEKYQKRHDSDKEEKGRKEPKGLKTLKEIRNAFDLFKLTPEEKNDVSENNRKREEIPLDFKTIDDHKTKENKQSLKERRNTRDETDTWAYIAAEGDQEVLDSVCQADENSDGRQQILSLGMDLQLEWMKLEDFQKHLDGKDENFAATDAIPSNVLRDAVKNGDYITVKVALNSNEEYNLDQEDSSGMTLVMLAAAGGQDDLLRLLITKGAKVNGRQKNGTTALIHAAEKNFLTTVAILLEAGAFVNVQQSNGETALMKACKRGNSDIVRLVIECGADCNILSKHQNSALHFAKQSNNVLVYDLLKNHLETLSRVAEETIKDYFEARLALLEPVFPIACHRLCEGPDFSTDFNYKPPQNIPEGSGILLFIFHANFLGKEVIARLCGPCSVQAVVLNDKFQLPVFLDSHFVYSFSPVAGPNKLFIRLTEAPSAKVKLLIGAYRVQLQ
UniProt Q9UK23, sequence (Q9UK23 whole entry, looked up): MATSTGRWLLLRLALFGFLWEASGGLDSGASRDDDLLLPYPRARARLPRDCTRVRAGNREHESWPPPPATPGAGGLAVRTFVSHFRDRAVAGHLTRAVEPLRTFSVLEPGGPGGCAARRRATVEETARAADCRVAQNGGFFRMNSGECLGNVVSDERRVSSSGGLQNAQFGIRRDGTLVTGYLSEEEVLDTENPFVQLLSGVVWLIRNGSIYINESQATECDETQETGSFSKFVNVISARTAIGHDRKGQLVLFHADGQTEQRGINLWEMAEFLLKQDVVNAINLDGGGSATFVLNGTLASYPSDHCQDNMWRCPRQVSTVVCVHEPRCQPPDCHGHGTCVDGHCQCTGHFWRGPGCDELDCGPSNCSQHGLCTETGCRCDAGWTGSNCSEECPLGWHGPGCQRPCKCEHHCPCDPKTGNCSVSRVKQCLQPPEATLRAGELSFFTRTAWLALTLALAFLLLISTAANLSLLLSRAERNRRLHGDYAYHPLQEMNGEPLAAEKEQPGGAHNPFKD
UniProt Q69YL0, sequence (Q69YL0 whole entry, looked up): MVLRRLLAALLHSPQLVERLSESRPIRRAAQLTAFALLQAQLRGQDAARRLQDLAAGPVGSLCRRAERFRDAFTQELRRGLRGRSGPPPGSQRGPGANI

| Target | log2 fold change (IRAK-1-4 Inhibitor I) | log2 fold change (ibrutinib) | log2 fold change [1] | log2 fold change [2] | log2 fold change (pinometostat) | log2 fold change [3] | log2 fold change [4] | log2 fold change (ralimetinib) | log2 fold change [5] | log2 fold change [6] |
| --- | --- | --- | --- | --- | --- | --- | --- | --- | --- | --- |
| MYH16 (UniProt Q9H6N6) | -0.177 | -0.02 | 0.045 | 0.026 | -0.019 | -0.024 | 0.805 (active) | – | – | – |
| OXR1 isoform 2 (UniProt Q8N573) | -0.044 | – | -0.123 | – | 0.066 | -0.028 | 0.031 | -0.088 | -0.118 | 0.119 |
| MLST8 (UniProt Q9BVC4) | 0.002 | -0.048 | 0.099 | -0.136 | -0.093 | 0.02 | 0.037 | – | -0.049 | – |
| MYSM1 (UniProt Q5VVJ2) | -0.264 | 0.291 | – | – | 0.153 | – | – | -0.022 | – | -0.061 |
| OAF (UniProt Q86UD1) | – | – | – | 0.009 | – | – | – | -0.041 | – | -0.013 |
| NAP1L1 (UniProt B7Z9C2) | -0.147 | -0.04 | -0.058 | 0.359 | -0.052 | 0.111 | – | – | – | – |
| NDUFA7 (UniProt M0R0N0) | – | -0.109 | – | -0.136 | – | – | – | – | – | – |
| NOLC1 isoform 3 (UniProt Q14978) | – | – | – | 0.151 | – | – | – | – | – | – |
| NCOA5 (UniProt Q9HCD5) | -0.136 | – | – | -0.194 | 0.048 | 0.082 | – | -0.012 | – | 0.055 |
| NAGPA (UniProt Q9UK23) | -0.078 | 0.228 | -0.014 | 0.112 | 0.052 | 0.083 | -0.062 | – | 0.03 | – |
| NA, A0A494C071 | -0.011 | -0.1 | -0.038 | – | -0.034 | 0.013 | -0.141 | – | 0.03 | – |
| NCBP2AS2 (UniProt Q69YL0) | – | 0.07 | 0.21 | -0.869 (active) | – | 0.089 | -0.008 | -0.01 | – | 0.026 |
| MPHOSPH8 isoform 2 (UniProt Q99549) | -0.149 | – | 0.026 | – | -0.027 | – | -0.84 (active) | 0.271 | -0.06 | 0.035 |
| NA (UniProt J3KR12) | -0.191 | -0.159 | – | – | 0.053 | 0.046 | – | 0.011 | -0.1 | 0.017 |
